Our source for the activity change values is PubChem BioAssay AID743279 (National Center for Advancing Translational Sciences (NCATS), 2014).

Each structure is given as a SMILES string. In all, about 360,000 compounds went through this assay and about 17,000 (4.7%) were called active. Roughly 5% stayed inconclusive and do not appear here. What follows is part of a selection rich in actives, with near analogues and random picks from the rest. A number with no mark means an inactive call. Rule as the data show it: active = activity change below about -50%; inconclusive = mostly about -30% to -49%; inactive = weaker than that.
% is scaled to controls: 0 for no effect and ±100 for the full control effect.

This test in a line: qHTS for Inhibitors of Inflammasome Signaling: IL-1-beta AlphaLISA Primary Screen. The conditions noted are these: THP-1 LPS/ATP IL-1B secretion, 16 h; at 57.5 µM, hits give low values. The method in brief:
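Secreted IL-1B measured by AlphaLISA bead assay after 16 h compound exposure of THP-1 cells; compounds (final up to 57.5 uM) added 1 h before LPS (250 ng/mL) and ATP (1.25 mM) stimulation; lower signal means less secretion.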
In general terms: Quantitative high-throughput screening tests each substance at several concentrations.
As to `Cn1c(=O)c([N+](=O)[O-])c(Oc2ccccc2)c2ccccc21`, the activity change is -86.4% (active).

On to `O=C(O)c1ccccc1Cc1ccc(F)c2ccccc12`, for which the activity change is 47.2%.

With `COCCCNC(=O)CNC(=S)N(Cc1cc(OC)c(OC)c(OC)c1)C1CCCC1`, the activity change is 7.84%.

Take `CCCCn1c(N)c(N(CC(C)C)C(=O)c2ccc(-n3c(C)ccc3C)cc2)c(=O)[nH]c1=O`: the activity change is -61.6% (active).

Take `CC(C)C1CC2=C(C(=O)OC(C)(C)O2)C(c2ccc(F)cc2)O1` (stereo not drawn): the activity change was 43.5%.

In the case of `NC1=NC(c2ccc([N+](=O)[O-])cc2)N(c2ccc(F)cc2)C(N)=N1` (stereo not drawn), the activity change was -52.3% (active).

On to `O=C1/C(=C/c2ccc(F)cc2)SC(=S)N1CCCC(=O)N1CCCCC1CCO` (stereo not drawn), for which the activity change was -86.6% (active).

Take `COc1ccc(CCNC(=O)c2cnc(Cl)c(Cl)c2)cc1`: the activity change is -107% (active).

With `O=C(Cc1ccccc1)Nc1cccc(NC(=O)c2ccccc2)c1`, the activity change was -19.5%.

Regarding `COc1cc(OC)cc(-c2nnc(N(C)C(=O)c3ccncc3)s2)c1`, the activity change is -18.8%.

On to `CN(C)CCN(C(=O)C1CCCCC1)c1nc2cc3c(cc2s1)OCO3`, for which the activity change was -5.98%.

With `CCc1nnc(NC(=O)C2CCN(C(=O)c3ccccc3C)CC2)s1`, the activity change is -4.49%.

As for `COc1ccccc1OCCNC(=O)C(CCSC)NC(=O)COc1ccccc1` (stereo not drawn), the activity change was -18.9%.

`Cc1cccc(-c2ncc(CN3CCC(CO)(CCCc4ccccc4)CC3)cn2)c1`: the activity change was -19.1%.

In the case of `COc1ccc(OCCCCN2CCC(C)CC2)cc1`, the activity change is -29.3%.

For the compound `CC1CCN(C(=O)COC(=O)c2cc(S(=O)(=O)N3CCOCC3)ccc2Cl)CC1`, the activity change is 11%.

For `O=C(/C=C/[C@H]1O[C@@H](n2cnc3c(NC(=O)c4ccccc4)ncnc32)[C@H](O)[C@@H]1O)NCc1ccccc1`, the activity change was 1.22%.

For `CC(C)CN1CCC1(C)C(=O)Nc1ccc(OC(F)F)cc1` (stereo not drawn), the activity change was 14.2%.

As to `O=C(CN1CCN(c2ccc(O)cc2)CC1)Nc1ccc(-c2ccccc2)cc1`, the activity change is 12.4%.

On to `CC(=O)NC(NC(=S)Nc1c(C)n(C)n(-c2ccccc2)c1=O)C(Cl)(Cl)Cl` (stereo not drawn), for which the activity change is 0%.

On to `O=C(c1ncn2c1c(=O)[nH]c1ccccc12)N1CCc2ccccc2C1`, for which the activity change is 1.53%.

With `Cc1noc(C)c1S(=O)(=O)N(C)C[C@H]1OCCCC[C@@H](C)Oc2ccc(NC(=O)CCCN(C)C)cc2C(=O)N([C@H](C)CO)C[C@@H]1C`, the activity change was 19.6%.

For the compound `Cc1cccc(CN2CCC(CNC(=O)Nc3ccc(F)c(Cl)c3)CC2)c1`, the activity change was -107% (active).

Take `Cc1c(NC(=O)CSc2nnnn2-c2ccc(C(=O)O)cc2)c(=O)n(-c2ccccc2)n1C`: the activity change was 22.1%.

As for `CCCCc1nc2ccc(F)cc2cc1C`, the activity change was 8.78%.

Turning to `Oc1cccc(CCc2ccccn2)c1`, the activity change is -8.08%.

For the compound `CN(C)C(=O)CCc1ccc2c3c([nH]c2c1)[C@]1(C)[C@@H](C(=O)N2CCCCC2)C[C@H](CC(=O)NCCC2=CCCCC2)C(=O)N1CC3`, the activity change is -30%.

In the case of `CC(=O)OC1CCC2(C)C(=CCC3C4CC(=O)N(O)C(=O)C4(C)CCC32)C1` (stereo not drawn), the activity change was -9.48%.

`FC(F)(F)c1ccccc1Cc1c(-c2ccccc2)nc2c3ccccc3ccn12`: the activity change was 14.3%.

For `COC(=O)COc1cccc2c(=O)n(CC(=O)NCc3ccccc3)ccc12`, the activity change is -57.4% (active).

On to `COc1ccc(S(=O)(=O)N2CCC(C(=O)NCCC(=O)Nc3ccccc3OC)CC2)cc1`, for which the activity change was 2.12%.

With `O=C(Nc1ccc(Cl)cc1)Nc1nnc(/C=C/c2ccccc2)s1`, the activity change was 11.5%.

With `CC1(C(=O)NS(=O)(=O)c2cccs2)CCN1C(=O)Cc1ccc(-c2ccccc2)cc1` (stereo not drawn), the activity change was 5.64%.

As to `CCN1/C(=C/c2ccc3ccc(C)cc3[n+]2CC)Sc2ccccc21`, the activity change was -101% (active).

On to `CCOc1ccccc1Oc1cn[nH]c1-c1ccc(OC)cc1O`, for which the activity change was 18.7%.

`Cc1ccccc1N/N=C/c1ccc(N2CCOCC2)cc1`: the activity change is 0.147%.

For the compound `CCNC(=O)c1cc2c(c(-c3cccc(-c4cncnc4)c3)n1)[C@H](CCO)N(C(C)=O)C2`, the activity change was 42.5%.

Turning to `COc1ccc(NS(=O)(=O)c2ccc(C)c(C(=O)NCC(c3cccs3)N3CCOCC3)c2)cc1` (stereo not drawn), the activity change was 2.47%.

As for `CC12CCC(=O)N1C(C(=O)NCCN1C(=O)S/C(=C\c3ccccc3F)C1=O)CS2` (stereo not drawn), the activity change is -53.4% (active).

Turning to `COc1ccc2c(c1)O/C(=C\c1ccccc1O)C2=O`, the activity change was 45.7%.

As for `Cc1oc2c(c1C(=O)N1CCOCC1)C(=O)c1ccccc1C2=O`, the activity change is -0.813%.

In the case of `Cc1ccc(Sc2ccc(NC(=O)c3ccc(F)cc3)cc2C#N)cc1`, the activity change is 10.9%.

As to `CN(C)c1cccc(NC(=O)c2ccc(-c3ccc(F)c(F)c3)c3ccoc23)c1`, the activity change was -82.3% (active).

As to `O=C(NCc1ccco1)c1cccc(-c2ccc3nncn3c2)c1`, the activity change is 0%.

On to `CC(C)C(=O)Nc1ccc(C(=O)NNC(=O)c2cccs2)cc1`, for which the activity change was 7.36%.

As for `CNc1nc(Nc2ccc(C)c(Cl)c2)nc(N)c1[N+](=O)[O-]`, the activity change was -21.8%.

In the case of `COc1ccc(C2(C)NC(=O)N(CC(=O)c3ccc4c(c3)OCO4)C2=O)cc1` (stereo not drawn), the activity change was 6.28%.

Consider `O=C(/C=C(O)/C=C/c1ccc(O)cc1)/C=C/c1ccc(O)cc1`, for which the activity change is -22.4%.

Consider `COc1ccc(/C=C2\SC(=S)N(CCCC(=O)NC3CCCC3)C2=O)cc1OC`, for which the activity change is 7.66%.

For `Cc1noc(C)c1C(=O)N1CCC1(C)C(=O)NS(=O)(=O)c1ccc(C#N)cc1` (stereo not drawn), the activity change was -5.56%.

Consider `COc1cccc(NC(=O)N(C)C[C@@H]2Oc3ncc(Br)cc3C(=O)N([C@@H](C)CO)C[C@H]2C)c1`, for which the activity change was 2.84%.

Consider `CCCC[C@@H]1CN=C(N)N1CCc1cc(C(F)(F)F)cc(C(F)(F)F)c1`, for which the activity change is -103% (active).

Consider `CCN1CCCC1CNC(=O)c1cc2cc(OC)c(OC)cc2[nH]1` (stereo not drawn), for which the activity change is -7.87%.

For `O=C(Nc1ccccc1-c1nc2ccccc2[nH]c1=O)c1cccs1`, the activity change was 7.39%.

In the case of `Cc1cccc2cc(CN(Cc3ccc4c(c3)OCO4)Cc3nnnn3C3CCCC3)c(=O)[nH]c12`, the activity change was -54.8% (active).

For the compound `COc1cccc(CC2(CO)CCN(Cc3cnc(-c4cccc(C)c4)nc3)CC2)c1`, the activity change is -64.4% (active).

Consider `Cc1cccc(C)c1-n1nnnc1C1(C)CCC(=O)N1CCOc1ccccc1` (stereo not drawn), for which the activity change was 33.1%.

Take `COc1ccc(Cl)cc1C(=O)NNC(=O)c1nc2nc(C)cc(C)n2n1`: the activity change is 27%.

For the compound `OCCC1CN(Cc2cccc(OC3CCCC3)c2)CCN1Cc1ccsc1` (stereo not drawn), the activity change is -20.7%.

As for `COCOCCn1cc(CN2CCS(=O)(=O)N(Cc3ccc(-c4ccc(OC)cc4)cc3)C(CC(C)C)C2=O)nn1` (stereo not drawn), the activity change was -56.9% (active).

In the case of `Oc1ccc(-c2nnc(Nc3ccccc3)c3ccccc23)cc1`, the activity change was 13.6%.

`CCOC(=O)N1CCN(C(=O)CSc2nc(=O)n3cccc(C)c3n2)CC1`: the activity change is -6.68%.

With `CC1CCCCC1NC(=O)CO/N=C/c1ccc(OC(F)F)cc1` (stereo not drawn), the activity change is -0.145%.

As to `CCCS(=O)(=O)NC(=O)C1(C)CCN(C(=O)c2sccc2C)C1` (stereo not drawn), the activity change was 6.04%.

In the case of `O=C(COC(=O)Cc1ccccc1F)NCCc1ccccc1`, the activity change is 6.36%.

Regarding `CC(C(=O)NCC1CCCCC1)N(C)Cc1cccc(Cl)c1` (stereo not drawn), the activity change is -16.9%.

Regarding `CCN(C(=O)c1ccc(Br)cc1)c1ccccc1`, the activity change was -9.85%.

`CC(C)C(NC(=O)c1c(F)cccc1F)C(=O)NCc1ccncc1` (stereo not drawn): the activity change was 4.1%.

On to `CCOC(=O)[C@]12CCCC=C1N(CCC1=CCCCC1)C(=O)[C@H](CC(=O)NCCCCc1ccccc1)C2`, for which the activity change is -17.5%.

`CCCCn1c(CCCNC(=O)CC)nc2ccccc21`: the activity change is 36.3%.

For the compound `O=C1c2cccc3c([N+](=O)[O-])ccc(c23)C(=O)N1CC1CCCO1` (stereo not drawn), the activity change was -98.7% (active).

As to `CCOc1ccc(/C=C(/C#N)c2nnc(N3CCOCC3)n2-c2ccccc2)cc1OC`, the activity change was -13.1%.

Take `Cc1cn([C@H]2C[C@H](O)[C@@H](CNC(=O)[C@H](N)Cc3cccnc3)O2)c(=O)[nH]c1=O`: the activity change was 11.3%.

As for `CCOc1ccc(C(C)C)cc1S(=O)(=O)n1nc(C)cc1C`, the activity change is 0%.

`COc1ccc(C(=O)Nc2sc(C)c(C)c2CN2CCOCC2)cc1`: the activity change was 14%.

For `COc1ccc(CSc2nnnn2-c2ccc(C(=O)O)cc2)cc1`, the activity change is -2.8%.

Take `O=C1CSC(=S)N1/N=C/c1ccc(O)c([N+](=O)[O-])c1`: the activity change was 23.5%.

Turning to `COc1cc2[nH]c(O)c(C=O)c2cc1OC`, the activity change is -8.17%.

As to `CCc1ccccc1NC1c2ccccc2C(=O)N1c1cccnc1` (stereo not drawn), the activity change was 0%.

Consider `CC(OC(=O)CNC(=O)c1ccco1)C(=O)Nc1ccc(Cl)cn1` (stereo not drawn), for which the activity change is 12.3%.

On to `CCOC(=O)C1(CCOC)CCN(Cc2cc3ccccc3s2)CC1`, for which the activity change is -8.97%.

For the compound `CCCCCCCCN1C(=O)[C@H](CC(=O)NCC23CC4CC(CC(C4)C2)C3)C[C@@]2(C(=O)OC)CCCCC=C12`, the activity change was -29.6%.

Take `COc1ccc(S(=O)(=O)N2CCN(C(=S)NCC3CCCO3)CC2)cc1OC` (stereo not drawn): the activity change was 41.3%.
